Measured values as given in publication PMC5540273 (PLoS ONE, 2017).

Legend:
Conditions in all cases: concentration: 1 μM, replicates: in singlicate; n = 1
BMPR1A = tested on: BMPR1A
BMPR1B = tested on: BMPR1B
BMPR2 = tested on: BMPR2
BMX = tested on: BMX
BRAF = tested on: BRAF
BRK = tested on: T1, BRK
T1 construct: gene PTK6

BRSK1 = tested on: BRSK1
BRSK2 = tested on: BRSK2
BTK = tested on: BTK
BUB1 = tested on: BUB1
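Further: KINOMEscan kinase panel screen.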

Compound	%Inh (BMPR1A) [%]	%Inh (BMPR1B) [%]	%Inh (BMPR2) [%]	%Inh (BMX) [%]	%Inh (BRAF) [%]	%Inh (BRK) [%]	%Inh (BRSK1) [%]	%Inh (BRSK2) [%]	%Inh (BTK) [%]	%Inh (BUB1) [%]
O=C(Nc1ccc2c(c1)OCO2)NC1CCN(c2ccnc(Nc3ccc(F)cc3)n2)C1 (centres unmarked) [GSK1379724]	0	0	18	5	1	16	0	0	0	24
Cn1ccc2ncnc(Oc3cccc(C(=O)Nc4ccccc4)c3)c21	5	13	14	0	0	15	0	0	0	8
Cc1cccc(-c2nc(Nc3cccc(C(N)=O)c3)c3ccccc3n2)n1 [GW876019]	74	0	14	0	0	9	18	0	9	16
O=c1cc(N2CCOCC2)nc2n(Cc3cccc(Cl)c3Cl)ccn12 [GSK2286295]	0	0	0	25	0	8	13	0	0	0
Cc1cccc(-c2nc(-c3ccc(S(C)(=O)=O)cc3)sc2-c2ccnc(NCCc3ccccc3)c2)c1	27	6	1	0	95.8	0	3	0	0	24
COC(=O)c1c(-c2ccccc2)c2cc(C(=O)O)ccc2c(=O)n1Cc1ccccc1	0	3	0	17	90	0	0	0	0	0
Cc1ccc(NC(=O)Nc2cc(C(C)(C)C)nn2-c2ccccc2)cc1 [GSK1014915]	0	0	37	14	74	20	100	0	0	21
Cc1cc(N2Cc3ccccc3C2)nc(Nc2ccc(S(=O)(=O)N3CCOCC3)cc2)n1.Cl [GSK1669917]	0	0	0	11	0	38	0	0	0	21
CCn1c(-c2cccnc2O)nc2cnccc21 [SB-736715]	0	0	0	0	0	0	0	0	0	6
Nc1ncnc2[nH]c(-c3ccccc3)nc12 [AH5015]	0	0	0	20	6	16	1	0	1	38
Cc1c(Cn2ccn3c(=O)cc(N4CCOCC4)nc23)cccc1C(F)(F)F [GSK2289044]	0	0	0	38	0	0	0	0	0	0
COc1ccccc1-c1ccc2c(NC(=O)C3CC3)n[nH]c2n1 [SB-711239]	0	0	10	16	5	2	0	2	32	11
COc1ccc(Nc2nccc(NCCNC(=O)Nc3ccccc3F)n2)cc1 [GSK1379901]	0	0	6	2	0	36	16	0	0	53
Cl.Oc1ccc(-c2nc(-c3ccccc3)[nH]c2-c2ccncc2)cc1 [SB-428218]	0	0	20	0	60	26	0	0	21	93
COc1ccc2nc(-c3cccc(C)n3)nc(Nc3ccncc3)c2c1 [GSK204919]	0	0	0	27	0	8	4	0	0	38
Cc1ccc(NC(=O)Nc2cccc(Cl)c2)cc1-c1ccc(C(=O)Nc2ccncc2)cc1 [GSK1398468]	0	0	0	0	67	13	100	9	0	53
COc1ccc(CNC(=O)NC2CCN(c3ccnc(Nc4cc(OC)c(OC)c(OC)c4)n3)C2)cc1 (centres unmarked) [GSK1379748]	1	0	0	21	0	3	0	0	32	32
